# The full list was thinned out, with hits kept by preference.
# L3MBTL1 inh: blocks human L3MBTL1; Q9Y468; AlphaScreen L3MBTL1–H3K9me1 peptide binding; Potency, µM (series often up to 57.1 µM), for inactives: at the highest dose activity, negative = inhibition, hits mostly inhibitors; 230,000 tested, 0.66% active; AID 485360; active = well fitted inhibition curve with a large enough effect; inconclusive = small, poorly fitted or top-dose-only effect; inactive = no such curve, though single readings can be large or run the other way; note: potency is the fitted concentration of half-maximal effect; nearly all actives have a fitted effect of over 60% in size
#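 Read-out is AlphaScreen signal from streptavidin donor and nickel chelate acceptor beads (10 ug/mL final each) bridging L3MBTL1 (50 nM) and biotinylated K9-monomethylated H3(1-15) peptide (75 nM), after 30 min compound exposure at room temperature.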
# CtBP-E1A blk: inhibitors of CtBP/E1A interaction | 340,000 tested, 0.49% active | activity change, % (no concentration beside the values) | AlphaScreen GST-E1A/His-CtBP binding, 1536-well; stronger effect = lower value
#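 AlphaScreen with 125 nM GST-E1A and 125 nM His-CtBP (5X stocks) in Tris pH 8.0, 300 mM NaCl, BSA, Tween 20, TCEP. Compounds preincubated 2 h at 37 deg C, then glutathione donor/nickel acceptor beads added for 1 h at 37 deg C in dark.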
# JMJD2E inh: JMJD2E (human) inhibition. JMJD2E catalytic domain, FDH-coupled NADH fluorescence (FDH is formaldehyde dehydrogenase). Potency, µM (doses to about 57.1 µM), inactives show at the highest dose activity change, negative = inhibition, hits mostly inhibitors. 230,000 tested, 1.6% active; active = well fitted inhibition curve with a large enough effect, not every such curve was filed as active; inconclusive = small, poorly fitted or top-dose-only effect, or another doubt; inactive = no such curve, though single readings can be large or run the other way;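 note: potency is the fitted concentration of half-maximal effect; 0% = wells with enzyme and -100% = buffer wells without enzyme; nearly all actives have a fitted effect of over 50% in size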
# Six1-Eya2 inh: blocks human Six1 binding to Eya2; Q15475+O00167; AlphaScreen GST-Six1/His-Eya2 binding, biochemical; stronger effect = lower value; activity change, % (no concentration beside the values); 360,000 tested, 0.56% active
#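 Six1/Eya2 binding was read as AlphaScreen signal after compounds were pinned into GST-Six1 plus His-tagged Eya2 (5X stock 250/500 nM) in pH 8.0 Tris/NaCl/TCEP buffer, beads added, then incubated 1 h, 37 C, dark.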
# * = called active by the depositor; ? = inconclusive; · = no result shown; [ ] = remark or other dose. Cut-off read from the data, not from the text of the source, unless noted: active = activity change below about -65%; inconclusive = mostly about -30% to -63%; inactive = weaker than that. Unless noted, % is set by controls: 0 for no effect and ±100 for the full control effect.
SMILES,L3MBTL1 inh,CtBP-E1A blk,JMJD2E inh,Six1-Eya2 inh
N.N.O=C(O)C1(C(=O)O)CCC1.[Pt],·,·,11µM*,·
CC(C)[C@@H](CC(=O)N[C@@H]1CCCC[C@H]1C(=O)N[C@H](CC(=O)N[C@@H](CCC(=O)O)CC(=O)O)Cc1ccccc1)NC(=O)C[C@H](Cc1c[nH]c2ccccc12)NC(=O)[C@@H]1CCCC[C@H]1N,·,·,-22%,·
O=C(Nc1ccccc1)OC[C@H](CN1CCCCC1)OC(=O)Nc1ccccc1,·,·,-3%[25.5 µM],·
CCOC(=O)C1(Cc2ccccc2C)CCCN(C(=O)c2ccc(CSC)o2)C1 (stereo not drawn),·,-27,·,-13
COc1ccc(N(CC(=O)Nc2cccc(C)c2C)S(=O)(=O)c2c(C)[nH]c(=O)[nH]c2=O)cc1,-5%,-3,4%,-3
CC(C)(C)NC(=O)CN(Cc1ccco1)C(=O)CCC(=O)Nc1nccs1,·,-18,·,1
COC(=O)[C@@H]1C=C[C@H](C)[C@H](CCOc2ccccc2)O1,·,·,12%,·
CCOC(=O)C1(C)CCN1C(=O)c1ccc(OC)c(OC)c1 (stereo not drawn),·,0,·,4
C=CCn1cccc(C(=O)Nc2ccc(OC)c(Cl)c2)c1=O,·,5,·,6
C[C@H]1c2cccc(O)c2C(O)=C2C(=O)[C@]3(O)C(O)=C(C(N)=O)C(=O)[C@@H](N(C)C)[C@@H]3[C@@H](O)[C@@H]21,·,-29,20µM*,-21
COC(=O)/C=C/c1ccc(-n2cncn2)cc1,·,2,-12%,0
O=C(COC(=O)CNS(=O)(=O)c1c(Cl)cccc1Cl)Nc1cccnc1Cl,6%,5,-7%,4
O=C(CN1CC(=O)Oc2ccccc21)OCC(=O)c1cccc(Br)c1,-8%,?,?,-82*
O=C(N/N=C/c1ccc(-c2ccc(S(=O)(=O)Nc3ncccn3)cc2)o1)c1cc2ccccc2cc1O,·,-20,?,-67*
O=c1cc(-c2ccc(O)cc2)oc2cc(O)c(C3OC(CO)C(O)C(O)C3O)c(O)c12 (stereo not drawn),16µM*,-9,?,-14
CSc1cccc(CN2CCN(Cc3ccc(F)c(F)c3)C(CCO)C2)c1 (stereo not drawn),-12%,-7,-21%,-11
O=[N+]([O-])c1cccc(-c2cc(-c3cc(Br)ccc3O)[nH]n2)c1,·,-8,·,-18
O=C1COc2ccc(S(=O)(=O)CCC(=O)N3CCN(c4cccc(C(F)(F)F)c4)CC3)cc2N1,·,4,·,-7
COc1cc([N+](=O)[O-])cc(/C=N/NC(=O)Cn2nccc2C)c1O,·,-94*,13µM*,-88*
Cc1ccc(S(=O)(=O)N/N=C/c2ccccc2O)cc1[N+](=O)[O-],-3%,0,-10%,0
S=C(NCCN1CCOCC1)N/N=C/c1cccs1,·,·,·,-1
CSc1nnc(-c2ccc(S(=O)(=O)N3CCOCC3)cc2)n1C,·,-9,·,-1
COC(=O)c1cccc(Nc2nc(-c3cccnc3)nc3ccccc23)c1,11%,-29,?,-15
O=C(N/N=C/C=C\c1ccco1)c1cccs1,6.3µM*,-1,?,-20
O=[N+]([O-])c1cccc2c(Cl)ccnc12,-1%,-23,?,-4
SMILES,L3MBTL1 inh,CtBP-E1A blk,JMJD2E inh,Six1-Eya2 inh
CCNc1ccc(Br)cc(C(=O)/C=C/c2ccc(Cl)cc2)c1=O,-18%,2,25µM*,-11
O=C(CSc1ccc2nnc(-c3ccccn3)n2n1)Nc1nccs1,·,-88*,-1%,-81*
Cc1cc(/C=N/NC(N)=S)c(O)c(/C=N/NC(N)=S)c1,?,-92*,7%,-87*
Cc1c(-c2ccccc2)nc2ccccc2c1C(=O)Oc1ccc([N+](=O)[O-])cc1,-5%,-21,1%,-12
CCN(CC)CCNc1cccc2sc3ccccc3c(=O)c12,·,-14,·,-11
COC(=O)COc1ccc(/C=N/NC(=O)c2ccc(N(Cc3ccccc3)S(C)(=O)=O)cc2)cc1,7%,-79*,-3%,-75*
Nc1ncc(N=Nc2cc(C(=O)O)ccc2Cl)s1,·,·,25µM*,-9
O=C(COC(=O)c1ccc2ccccc2n1)Nc1ccccc1F,2%,0,·,2
Nc1c(C(=O)Nc2cccc(C(=O)O)c2)sc2nc3c(cc12)CCCC3,·,?,·,-24
NCCC[C@@H](CC(=O)N[C@@H]1CCCC[C@H]1C(=O)N[C@H](CC(=O)N[C@@H](CCC(=O)O)CC(=O)O)Cc1c[nH]c2ccccc12)NC(=O)C[C@H](CO)NC(=O)[C@@H]1CNCC[C@H]1N,·,·,-16%,·
COCCNC(=S)N1CCN(C/C=C/c2ccccc2)CC1,5%,·,0%,-24
Cc1cc(C)c2ccc(N)nc2c1O,4%,?,25µM*,?
COc1ccc(N(CC(=O)Nc2cccc(C)c2C)S(=O)(=O)c2c(C)n[nH]c2C)cc1,-7%,-66*,-5%,?
CCOC(=O)Nc1ccc2c(c1)C(=NNC(N)=S)c1ccccc1-2,·,-65*,·,-79*
COC(=O)C[C@H]1c2ccccc2C2=C(C[C@@H](C)[C@H]3C(=O)NC(=O)[C@@H]23)N1C(=O)OC,·,·,2%[11.4 µM],·
COc1ccc(Nc2ccc(S(=O)(=O)N3CCCCCC3)cc2[N+](=O)[O-])cc1,?,-66*,3%,?
CCn1c(SCC(=O)c2ccc(O)c(O)c2)nnc1-c1ccccc1OC,?,-1,22µM*,-10
COc1ccc(NC(=S)Nc2cccc3cnccc23)cc1,-10%,0,-24%,-3
Cc1ccc(Nc2nc(=O)c3cccnc3s2)c(Br)c1,0%,-3,-3%,-2
O=C(N/N=C/C(Br)=C\c1ccccc1)c1ccco1,-6%,-82*,-6%,-8
C[C@H]1C[C@@H]2[C@@H]([C@@H](O)C[C@@]3(C)[C@H]2CC[C@]3(O)C(=O)CO)[C@@]2(C)C=CC(=O)C=C12,·,·,-2%[25.5 µM],·
C/C(=N\NC(=O)c1ccc(N/N=C(\C)c2ccc(O)cc2)cc1)c1ccc(O)cc1,-6%,2,?,-5
C=CCn1c(SCC(=O)c2ccc(O)c(O)c2)nnc1-c1ccccc1OC,-21%,0,10µM*,-4
CC(=O)N(C1=C(N2CCOCC2)C(=O)c2ccccc2C1=O)c1ccc(C(=O)O)cc1,-16%,·,10µM*,3
CC1(C(=O)O)CCC(C(=O)NNC(=O)c2ccccc2Cl)C1(C)C (stereo not drawn),·,-65*,·,0
SMILES,L3MBTL1 inh,CtBP-E1A blk,JMJD2E inh,Six1-Eya2 inh
Clc1ccc(OCc2nc(-c3ccccn3)n[nH]2)cc1,?,-94*,3%,-92*
CCc1cc(Cn2nc(-c3ccccc3)cc2C(=O)NCC2CC2)on1,14%,10,·,8
Cn1c(=O)c2nc3ccccc3nc2n(C)c1=O,10%,-2,?,-8
O=C1c2cccc(O)c2C(=O)c2c(O)cccc21,-28%,·,-7%,·
CC1(C)CC(=O)C(C=Nc2ccc(O)c(N=CC3=C(O)CC(C)(C)CC3=O)c2)=C(O)C1,8%,9,3.2µM*,2
CC(=O)/C(=N\Nc1ccccc1Cl)Sc1cccc2cccnc12,-20%,-92*,6%,-89*
Oc1ccccc1/C=N/NC(=S)NC1CC2CC1C1C=CCC21 (stereo not drawn),-17%,?,16µM*,?
CCNc1ccc(Br)cc(C(=O)/C=C/c2ccc3c(c2)OCO3)c1=O,20µM*,-2,14µM*,-5

# Screens (PubChem)
